# Source: the supplement of paper PMC6522484
# ± gives the standard deviation of the averaged measurements.
# Key:
# DLD1 [1] = assay: cell viability (CellTiter-Glo) relative to plate median (fraction of plate median); higher = more viable cells; settings: 10 µM, treatment time 24 h
# Summary of the method: (§1)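 Reporter and viability luminescence were measured in colorectal cancer cells stably carrying lentiviral TCF/Wnt firefly luciferase reporters. The cells were exposed to kinase inhibitor library compounds at a final 10 µM for 24 h, starting 24 h after seeding in 384-well plates. Each well was normalised to the plate median (webcellHTS2, additive, no log transformation), and two independent replicates were averaged.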
# HCT116 [2] = assay: as above; settings: 10 µM; treatment time 24 h; reporter: TCF4/Wnt
# Summary of the method: as §1
# SW480 [3] = assay: as above; settings: 10 µM; treatment time 24 h; reporter: 7TFP
# Summary of the method: as §1
# DLD1 [4] = assay: TCF/Wnt firefly luciferase reporter signal relative to plate median (fraction of plate median); higher = higher Wnt reporter signal; settings: 10 µM, treatment time 24 h
# Summary of the method: as §1
# HCT116 [5] = assay: as above; settings: 10 µM; treatment time 24 h; reporter: TCF4/Wnt
# Summary of the method: as §1
# SW480 [6] = assay: as above; settings: 10 µM; treatment time 24 h; reporter: 7TFP
# Summary of the method: as §1
# DLD1 [7] = assay: cell viability (CellTiter-Glo) relative to plate median (fraction of plate median); higher = more viable cells; settings: 5 µM; treatment time 24 h; reporter: 7TFP
# Summary of the method: (§2)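 Colorectal cancer cell lines stably carrying lentiviral TCF/Wnt firefly luciferase reporters (7TFP or TCF4/Wnt) were plated in 384-well plates and, 24 h later, given library compounds at a final 5 µM for 24 h. Firefly luciferase or CellTiterGlo luminescence was read on parallel plates with a Tecan F500 reader. Each well's signal was normalised to the plate median in webcellHTS2 (additive, without log transformation). Values are the mean of two independent replicates.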
# HCT116 [8] = assay: as above; settings: 5 µM; treatment time 24 h; reporter: TCF4/Wnt
# Summary of the method: as §2
# SW480 [9] = assay: as above; settings: 5 µM; treatment time 24 h; reporter: 7TFP
# Summary of the method: as §2
# DLD1 [10] = assay: TCF/Wnt firefly luciferase reporter signal relative to plate median (fraction of plate median); higher = higher Wnt reporter signal; settings: 5 µM; treatment time 24 h; reporter: 7TFP
# Summary of the method: as §2
# SW480 [11] = assay: as above; settings: 5 µM; treatment time 24 h; reporter: 7TFP
# Summary of the method: as §2
structure (smiles),measurement,setting,value
CCN1CCN(C(=O)Cc2ccc(Nc3ncc(F)c(Nc4ccc(C(=O)Nc5ccccc5Cl)cc4)n3)cc2)CC1 [Aurora A Inhibitor I],cell viability,DLD1 [1]; reporter: 7TFP,0.955 ± 0.036
same,cell viability,DLD1 [1]; reporter: TCF4/Wnt,1.09 ± 0.057
same,cell viability,HCT116 [2],1.09 ± 0.14
same,cell viability,SW480 [3],0.927 ± 0.093
same,TCF/Wnt firefly luciferase reporter signal,DLD1 [4]; reporter: 7TFP,1.16 ± 0.057
same,TCF/Wnt firefly luciferase reporter signal,DLD1 [4]; reporter: TCF4/Wnt,1.16 ± 0.028
same,TCF/Wnt firefly luciferase reporter signal,HCT116 [5],1.21 ± 0.071
same,TCF/Wnt firefly luciferase reporter signal,SW480 [6],1.02 ± 0.035
O=[N+]([O-])O[C@H]1CO[C@H]2[C@@H]1OC[C@H]2O[N+](=O)[O-],cell viability,DLD1 [7],1
same,cell viability,HCT116 [8],1.07 ± 0.014
same,cell viability,SW480 [9],1.05 ± 0.028
same,TCF/Wnt firefly luciferase reporter signal,DLD1 [10],1.02 ± 0.11
same,TCF/Wnt firefly luciferase reporter signal,SW480 [11],1.11
c1ccc2c(c1)sc1ccccc12,cell viability,DLD1 [7],1 ± 0.026
same,cell viability,HCT116 [8],0.97 ± 0.11
same,cell viability,SW480 [9],1.01 ± 0.049
same,TCF/Wnt firefly luciferase reporter signal,DLD1 [10],0.867 ± 0.033
same,TCF/Wnt firefly luciferase reporter signal,SW480 [11],0.935 ± 0.036
C[N+]1(C)CCCC(OC(=O)C(O)(c2ccccc2)c2ccccc2)C1 (centres undefined),cell viability,DLD1 [7],0.965 ± 0.036
same,cell viability,HCT116 [8],0.936 ± 0.063
same,cell viability,SW480 [9],1.01 ± 0.014
same,TCF/Wnt firefly luciferase reporter signal,DLD1 [10],1.05 ± 0.014
same,TCF/Wnt firefly luciferase reporter signal,SW480 [11],0.957 ± 0.043
Cc1ccccc1-n1c(Cn2ncc3c(N)ncnc32)nc2cccc(C)c2c1=O,cell viability,DLD1 [1]; reporter: 7TFP,1.07 ± 0.028
same,cell viability,DLD1 [1]; reporter: TCF4/Wnt,1.03
same,cell viability,HCT116 [2],1.22 ± 0.21
same,cell viability,SW480 [3],1 ± 0.036
same,TCF/Wnt firefly luciferase reporter signal,DLD1 [4]; reporter: 7TFP,1.11 ± 0.13
same,TCF/Wnt firefly luciferase reporter signal,DLD1 [4]; reporter: TCF4/Wnt,0.77 ± 0.022
same,TCF/Wnt firefly luciferase reporter signal,HCT116 [5],0.604 ± 0.42
same,TCF/Wnt firefly luciferase reporter signal,SW480 [6],0.879 ± 0.2
CN[C@@H]1C[C@H]2O[C@@](C)([C@@H]1OC)n1c3ccccc3c3c4c(c5c6ccccc6n2c5c31)C(=O)NC4 [Staurosporine],cell viability,DLD1 [1]; reporter: 7TFP,0.617 ± 0.047
same,cell viability,DLD1 [1]; reporter: TCF4/Wnt,0.701 ± 0.067
same,cell viability,HCT116 [2],0.23 ± 0.13
same,cell viability,SW480 [3],0.68 ± 0.25
same,cell viability,DLD1 [7],0.837 ± 0.027
same,cell viability,HCT116 [8],0.712 ± 0.0099
same,cell viability,SW480 [9],1.14 ± 0.035
same,TCF/Wnt firefly luciferase reporter signal,DLD1 [10],0.583 ± 0.023
same,TCF/Wnt firefly luciferase reporter signal,SW480 [11],0.965 ± 0.045
same,TCF/Wnt firefly luciferase reporter signal,DLD1 [4]; reporter: 7TFP,0.204 ± 0.069
same,TCF/Wnt firefly luciferase reporter signal,DLD1 [4]; reporter: TCF4/Wnt,0.2 ± 0.04
same,TCF/Wnt firefly luciferase reporter signal,HCT116 [5],0.103 ± 0.0065
same,TCF/Wnt firefly luciferase reporter signal,SW480 [6],0.346 ± 0.19
Cc1ncc(CNC(=O)N(CCCl)N=O)c(N)n1,cell viability,DLD1 [7],1.02 ± 0.021
same,cell viability,HCT116 [8],0.98 ± 0.0071
same,cell viability,SW480 [9],1.025 ± 0.0071
same,TCF/Wnt firefly luciferase reporter signal,DLD1 [10],1.01 ± 0.03
same,TCF/Wnt firefly luciferase reporter signal,SW480 [11],0.987 ± 0.019
C/C=C(/C)C(=O)O[C@H]1CC[C@@]2(C)[C@@H]3CC[C@H]4[C@]5(O)C[C@H](O)[C@@]6(O)[C@@H](CN7C[C@@H](C)CC[C@H]7[C@@]6(C)O)[C@]5(O)C[C@@]42O[C@]13O,cell viability,DLD1 [7],0.994 ± 0.037
same,cell viability,HCT116 [8],0.995 ± 0.021
same,cell viability,SW480 [9],0.946 ± 0.017
same,TCF/Wnt firefly luciferase reporter signal,DLD1 [10],0.952 ± 0.036
same,TCF/Wnt firefly luciferase reporter signal,SW480 [11],0.9235 ± 0.0078
COP(=O)(OC)OC=C(Cl)Cl,cell viability,DLD1 [7],1.05 ± 0.014
same,cell viability,HCT116 [8],0.94 ± 0.099
same,cell viability,SW480 [9],0.994 ± 0.037
same,TCF/Wnt firefly luciferase reporter signal,DLD1 [10],1.04 ± 0.18
same,TCF/Wnt firefly luciferase reporter signal,SW480 [11],1.03 ± 0.028
Nc1ccncc1,cell viability,DLD1 [7],1.025 ± 0.0071
same,cell viability,HCT116 [8],1.07 ± 0.028
same,cell viability,SW480 [9],1 ± 0.1
same,TCF/Wnt firefly luciferase reporter signal,DLD1 [10],1.03 ± 0.054
same,TCF/Wnt firefly luciferase reporter signal,SW480 [11],1.13 ± 0.071
N#Cc1nn(-c2c(Cl)cc(C(F)(F)F)cc2Cl)c(N)c1[S+]([O-])C(F)(F)F (centres undefined),cell viability,DLD1 [7],1.02 ± 0.045
same,cell viability,HCT116 [8],1.04 ± 0.028
same,cell viability,SW480 [9],1.005 ± 0.0071
same,TCF/Wnt firefly luciferase reporter signal,DLD1 [10],1.01 ± 0.05
same,TCF/Wnt firefly luciferase reporter signal,SW480 [11],1.015 ± 0.0071
